Among all 5,500 compounds or so, about 2,000 (36%) were called active. Another 18% or so got no clear call; they are omitted. This is one part of the list. Unmarked numbers belong to inactive results. Cut-off read from the data, not from the text of the source: active = normalized growth mostly below about 0.91 (no sharp cut-off); inconclusive = no clear call, values can overlap the other calls; inactive = mostly above about 0.92.
Assay: chemical genetic growth profiling, strain panel (AID 1159580);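 note: tested at 20 µM; growth read once vehicle control cultures reached saturation at 30 °C; 1 = growth at the plate median or of vehicle wells; lower values mean less growth of the strain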
Conditions: S. cerevisiae deletion strains, growth OD

SMILES: CCCCCCCCCCCCCCCCOP(=O)([O-])OCC[N+](C)(C)C
- normalized growth (locus YAL021C, strain ccr4, hits give low values): 0.0619 (active)
- normalized growth (locus YAL026C, strain drs2, hits give low values): 0.0625 (active)
- normalized growth (locus YAL030W, strain snc1, hits give low values): 0.0575 (active)
- normalized growth (locus YBL061C, strain skt5, hits give low values): 0.0614 (active)
- normalized growth (locus YBR009C, strain hhf1, hits give low values): 0.0673 (active)
- normalized growth (locus YBR023C, strain chs3, hits give low values): 0.0636 (active)
- normalized growth (locus YBR171W, strain sec66, hits give low values): 0.0767 (active)
- normalized growth (locus YBR231C, strain swc5, hits give low values): 0.0637 (active)
- normalized growth (locus YBR279W, strain paf1, hits give low values): 0.0644 (active)
- normalized growth (locus YCL011C, strain gbp2, hits give low values): 0.0569 (active)
- normalized growth (locus YCL016C, strain dcc1, hits give low values): 0.0649 (active)
- normalized growth (locus YCL061C, strain MRC1, hits give low values): 0.0638 (active)
- normalized growth (locus YCL069W, strain vba3, hits give low values): 0.0585 (active)
- normalized growth (locus YCR088W, strain abp1, hits give low values): 0.0589 (active)
- normalized growth (locus YDL005C, strain med2, hits give low values): 0.0739 (active)
- normalized growth (locus YDL040C, strain nat1, hits give low values): 0.062 (active)
- normalized growth (locus YDR001C, strain nth1, hits give low values): 0.0559 (active)
- normalized growth (locus YDR069C, strain doa4, hits give low values): 0.0612 (active)
- normalized growth (locus YDR137W, strain rgp1, hits give low values): 0.105 (active)
- normalized growth (locus YDR159W, strain sac3, hits give low values): 0.0874 (active)
- normalized growth (locus YDR195W, strain ref2): 0.133 (active)
- normalized growth (locus YDR297W, strain sur2, hits give low values): 0.0626 (active)
- normalized growth (locus YDR334W, strain swr1, hits give low values): 0.0607 (active)
- normalized growth (locus YDR335W, strain msn5, hits give low values): 0.0579 (active)
- normalized growth (locus YDR392W, strain spt3, hits give low values): 0.0822 (active)
- normalized growth (locus YEL003W, strain gim4, hits give low values): 0.0548 (active)
- normalized growth (locus YEL037C, strain rad23, hits give low values): 0.0549 (active)
- normalized growth (locus YEL061C, strain CIN8 (second series), hits give low values): 0.0587 (active)
- normalized growth (locus YER015W, strain faa2, hits give low values): 0.0638 (active)
- normalized growth (locus YER016W, strain bim1, hits give low values): 0.0622 (active)
- normalized growth (locus YER111C, strain swi4, hits give low values): 0.0695 (active)
- normalized growth (locus YER155C, strain BEM2 (second series), hits give low values): 0.0842 (active)
- normalized growth (locus YFR010W, strain ubp6, hits give low values): 0.0648 (active)
- normalized growth (locus YGL167C, strain pmr1, hits give low values): 0.0766 (active)
- normalized growth (locus YGL173C, strain kem1, hits give low values): 0.082 (active)
- normalized growth (locus YGL227W, strain vid30, hits give low values): 0.0637 (active)
- normalized growth (locus YGL240W, strain doc1, hits give low values): 0.0747 (active)
- normalized growth (locus YGL253W, strain hxk2, hits give low values): 0.0509 (active)
- normalized growth (locus YHR013C, strain ard1, hits give low values): 0.14 (active)
- normalized growth (locus YHR027C, strain rpn1, hits give low values): 0.0701 (active)
- normalized growth (locus YHR030C, strain SLT2, hits give low values): 0.971
- normalized growth (locus YHR079C, strain IRE1, hits give low values): 0.967
- normalized growth (locus YHR142W, strain chs7, hits give low values): 0.0698 (active)
- normalized growth (locus YJL092W, strain hpr5, hits give low values): 0.0564 (active)
- normalized growth (locus YJL095W, strain BCK1 (second series), hits give low values): 0.0584 (active)
- normalized growth (locus YJL095W, strain BCK1, hits give low values): 0.985
- normalized growth (locus YJL115W, strain asf1, hits give low values): 0.0702 (active)
- normalized growth (locus YJL129C, strain trk1, hits give low values): 0.0808 (active)
- normalized growth (locus YJL154C, strain vps35, hits give low values): 0.0578 (active)
- normalized growth (locus YJL164C, strain tpk1, hits give low values): 0.0591 (active)
- normalized growth (locus YJL166W, strain qcr8, hits give low values): 0.061 (active)
- normalized growth (locus YJR066W, strain TOR1, hits give low values): 0.915
- normalized growth (locus YKL160W, strain elf1, hits give low values): 0.0625 (active)
- normalized growth (locus YKR026C, strain gcn3, hits give low values): 0.0625 (active)
- normalized growth (locus YKR091W, strain srl3, hits give low values): 0.072 (active)
- normalized growth (locus YLL001W, strain dnm1, hits give low values): 0.0583 (active)
- normalized growth (locus YLL026W, hits give low values): 0.0591 (active)
- normalized growth (locus YLL041C, strain sdh2, hits give low values): 0.058 (active)
- normalized growth (locus YLR027C, strain aat2, hits give low values): 0.0551 (active)
- normalized growth (locus YLR113W, strain HOG1, hits give low values): 1.07
- normalized growth (locus YLR221C, strain rsa3, hits give low values): 0.0588 (active)
- normalized growth (locus YLR258W, strain gsy2, hits give low values): 0.0598 (active)
- normalized growth (locus YLR262C, strain YPT6 (second series), hits give low values): 0.0755 (active)
- normalized growth (locus YLR320W, strain mms22, hits give low values): 0.0754 (active)
- normalized growth (locus YLR342W, strain FKS1, hits give low values): 0.0648 (active)
- normalized growth (locus YLR357W, strain rsc2, hits give low values): 0.121 (active)
- normalized growth (locus YLR370C, strain arc18, hits give low values): 0.062 (active)
- normalized growth (locus YLR384C, strain iki3, hits give low values): 0.0585 (active)
- normalized growth (locus YML120C, strain ndi1, hits give low values): 0.0597 (active)
- normalized growth (locus YMR058W, strain fet3, hits give low values): 0.0574 (active)
- normalized growth (locus YMR125W, strain sto1, hits give low values): 0.075 (active)
- normalized growth (locus YMR129W, hits give low values): 0.0586 (active)
- normalized growth (locus YMR205C, strain PFK2, hits give low values): 0.0871 (active)
- normalized growth (locus YMR231W, strain pep5, hits give low values): 0.173 (active)
- normalized growth (locus YNL071W, strain lat1, hits give low values): 0.0608 (active)
- normalized growth (locus YNL183C, strain NPR1, hits give low values): 0.912
- normalized growth (locus YNL209W, strain ssb2, hits give low values): 0.0625 (active)
- normalized growth (locus YNL248C, strain rpa49, hits give low values): 0.0698 (active)
- normalized growth (locus YNL322C, strain KRE1 (second series), hits give low values): 0.0641 (active)
- normalized growth (locus YNR049C, strain mso1, hits give low values): 0.0585 (active)
- normalized growth (locus YOR001W, strain rrp6, hits give low values): 0.0712 (active)
- normalized growth (locus YOR070C, strain gyp1, hits give low values): 0.0615 (active)
- normalized growth (locus YOR080W, strain dia2, hits give low values): 0.0657 (active)
- normalized growth (locus YOR083W, strain WHI5, hits give low values): 0.0753 (active)
- normalized growth (locus YOR106W, strain vam3, hits give low values): 0.0675 (active)
- normalized growth (locus YOR231W, strain MKK1, hits give low values): 0.953
- normalized growth (locus YOR265W, strain rbl2, hits give low values): 0.0614 (active)
- normalized growth (locus YOR270C, strain vph1, hits give low values): 0.093 (active)
- normalized growth (locus YOR290C, strain snf2, hits give low values): 0.069 (active)
- normalized growth (locus YPL051W, strain arl3, hits give low values): 0.0646 (active)
- normalized growth (locus YPL078C, strain atp4, hits give low values): 0.0596 (active)
- normalized growth (locus YPL106C, strain sse1, hits give low values): 0.0983 (active)
- normalized growth (locus YPL240C, strain hsp82, hits give low values): 0.0574 (active)
- normalized growth (locus YPL256C, strain CLN2, hits give low values): 1.01

— PubChem BioAssay AID1159580 (chemical genetic matrix, 2015)
